High-throughput results (PubChem BioAssay)
Sampled rows, rich in hits. Any-hit rate of the full collection: about 5.4%.
CSC inhib: cancer stem cell viability inhibitors, primary screen, luminescence | AID 2717, 2010 | cancer stem cell-like cells viability | hit rate 1.1% among 300,000 | inhibition, % at 7.5 µM; in the data active means inhibition above about 75%; tested in HMLE shEcad cells
Calb FLC: C. albicans growth inhibition with fluconazole, primary screen, CaCi-2 strain, Alamar Blue fluorescence; C. albicans CaCi-2 (fluconazole-resistant clinical isolate) + fluconazole, 48 h; growth inhibition, % (no concentration beside the values); hit rate 0.57% among 300,000; AID 1979, 2009;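 active means growth inhibition above about 58% in most replicates, limit read from the data, passing the limit was not always enough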;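 further: all wells also contain fluconazole at 8 µg/ml as a sub-toxic cotreatment; 0% = median of DMSO wells and 100% = median of geldanamycin control wells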
PP5 primary: PP5 phosphatase inhibitors, primary screen, biochemical, fluorescence; purified PP5c, OMFP substrate fluorescence; inhibition, % at 6.7 µM; hit rate 0.18% among 320,000; AID 1987, 2009;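 active means inhibition above the campaign's mean inhibition across all tested compounds plus 3 SD, cut at about 9.5% in these data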;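 further: 0% = DMSO only and 100% = 100 µM cantharidin control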
ALR H2O2 inh: inhibitors of human ALR sulfhydryl oxidase, primary screen, biochemical, H2O2 detection, HRP-luminol luminescence, single point | AID 485317, 2010 | hit rate 3.8% among 290,000 | inhibition, % (no concentration beside the values) | FAD-linked sulfhydryl oxidase ALR (Homo sapiens), P55789 | purified ALR, DTT oxidation;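 active means mean replicate inhibition above about 79%, with every replicate also reaching it, limit read from the data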
Target sequence (P55789 whole entry, looked up): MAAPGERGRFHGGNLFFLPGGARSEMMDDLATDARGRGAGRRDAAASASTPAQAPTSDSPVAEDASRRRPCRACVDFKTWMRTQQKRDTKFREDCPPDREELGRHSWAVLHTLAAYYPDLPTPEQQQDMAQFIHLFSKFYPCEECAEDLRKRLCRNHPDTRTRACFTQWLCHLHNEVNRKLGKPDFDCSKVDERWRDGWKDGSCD
PP1 counter: PP1-alpha phosphatase inhibitors, primary screen, counter-screen for PP5 inhibitor project, biochemical, fluorescence, OMFP substrate, single point; Serine/threonine-protein phosphatase PP1-alpha catalytic subunit (Homo sapiens), P62136; purified PP1alpha; inhibition, % at 6.7 µM; hit rate 0.9% among 320,000; AID 2235, 2010;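 active means inhibition above the mean inhibition of all tested compounds plus 3 SD, computed separately for each screening campaign, cut at about 15% in these data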
PP5 conf: PP5 phosphatase inhibitors, confirmation, biochemical, fluorescence, human; shares compounds with PP5 primary; Purified PP5, fluorogenic phosphatase substrate; inhibition, % at 6.7 µM; hit rate 22% among 460; in the data active means inhibition above about 9.5%
PP1 inh counter: PP1 phosphatase inhibitors, counter-screen for PP5 inhibitor project, biochemical, fluorescence, triplicate; shares compounds with PP5 primary; PP1 enzyme, fluorescent phosphatase substrate; inhibition, % at 6.7 µM; hit rate 4% among 460; AID 2355, 2010; in the data active means inhibition above about 16%
An asterisk follows results filed as active; . = no result shown.

SMILES	CSC inhib	Calb FLC	PP5 primary	ALR H2O2 inh	PP1 counter	PP5 conf	PP1 inh counter
Cc1cc(NC(=O)CCCS(=O)(=O)c2nc(-c3cccs3)cc(C(F)(F)F)n2)no1	-10.9	-1.0	3.4	64.6	-0.6	.	.
C=CCn1c(=O)c2c(nc(-c3ccc(S(=O)(=O)O)cc3)n2C)n(C)c1=O	-15.4	.	-1.8	-24.9	-0.8	.	.
CCn1nc(C(=O)NC2=NCCS2)c2ccccc2c1=O	-20.6	.	0.7	38.9	-0.5	.	.
COc1ccc(OC)c(-c2csc(NC(=O)Cc3ccc(F)cc3)n2)c1	25.2	-32.7	5.6	-8.1	6.7	.	.
Cc1ccc(-c2csc3nc[nH]c(=O)c23)c(C)c1	-2.6	-6.4	1.6	-1.3	0.4	.	.
CCOc1ncccc1C(=O)OCC(=O)Nc1cc(S(=O)(=O)N2CCOCC2)ccc1C	-5.1	18.1	3.0	0.4	-4.9	.	.
CC(C)(C)OC(=O)[C@H](Cc1ccccc1)NC(=O)c1nc[nH]c1C(=O)NC1CCN(C(=O)OC(C)(C)C)CC1	0.8	16.7	10.1*	-4.6	9.1	10.1*	9.6
N#CC1=C(N)NC(SCc2ccccc2)=C(C#N)C12CCCCC2	58.6	19.7	12.4*	-7.1	-2.9	1.4	3.3
CC(C)C[C@H](NC(=O)c1nc[nH]c1C(=O)N[C@@H](CCCCNC(=O)OC(C)(C)C)C(=O)OC(C)(C)C)C(=O)OCc1ccccc1	28.4	1.4	10.9*	.	12.9	7.6	9.4
N=c1c2c(-c3ccccc3)c(-c3ccccc3)oc2ncn1CCN1CCOCC1	16.2	39.4	10.8*	.	6.8	-1.4	0.4
Cc1c(NC(=O)c2nn3c(c2Br)NC(c2ccccc2)CC3C(F)(F)F)c(=O)n(-c2ccccc2)n1C (stereo not drawn)	.	3.8	2.0	-2.7	-1.2	.	.
COc1ccccc1CC(=O)Nc1cccc(C(=O)Nc2nccs2)c1	-5.6	-0.3	1.2	-0.6	-2.1	.	.
Cc1ccc(CNC(=O)CCCCCNc2nc(=S)[nH]c3ccccc23)cc1	1.9	-5.6	0.8	.	2.0	.	.
Cc1ccc(C)c(N2CCN(C(=O)Cc3ccc(-n4c(=O)[nH]c5ccsc5c4=O)cc3)CC2)c1	25.5	-4.7	12.6*	-53.0	-3.9	-4.4	-4.1
O=C(Nc1nnc(-c2ccc(F)cc2)o1)c1ccco1	15.2	15.6	1.3	95.6*	4.6	.	.
COc1ccc(C(=O)Nc2ccc(OCC(F)(F)C(F)F)c(C(F)(F)F)c2)cc1OC	92.3*	-0.1	12.4*	-0.4	10.9	11.2*	7.6
COCCN1CC(=O)N2C(c3cccc(OC)c3)c3[nH]c4ccccc4c3C[C@H]2C1=O (stereo partly drawn)	-14.4	-2.1	2.1	99.0*	2.4	.	.
O=C(O)c1ccc2nc(-c3ccco3)c(-c3ccco3)nc2c1	.	-0.2	.	.	.	.	.
O=C(N/N=C/c1ccccc1OC(F)F)NC1CCCCC1	7.0	1.5	10.9*	-11.6	5.1	-1.9	-2.1
Cc1ccc(C(=O)NNS(=O)(=O)c2ccccc2[N+](=O)[O-])cc1	-9.5	12.9	-1.2	.	1.1	.	.
CCCNC(=O)C(=O)N/N=C/c1cccs1	-10.1	-22.9	-1.3	-3.3	-2.4	.	.
